NPC1 prom act: NPC1 promoter activation; Huh7 NPC1 promoter luciferase reporter, 24 h; Potency, µM (doses to about 9.22 µM), for inactives: at the highest dose activation, most hits filed as activators; 2.4% of 320,000 active; AID 485313; note: % of control where 0% means no effect; nearly all actives have a fitted effect of over 60% in size
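Luciferase expression driven by the NPC1 promoter was measured in stably transfected Huh7 cells after a 24 h compound incubation, using a luciferase reagent and a luminescence read.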
ELG1 genotox: genotoxicity induction in ELG1-luciferase HEK293T cells. Potency, µM (top dose mostly 46 µM), without a hit: at the top dose activity change, positive = activation, most hits filed as activators. 1.3% of 330,000 active. HEK293T ELG1-luciferase reporter, luminescence, 16 h. AID 504466; note: % of control where 0% means no effect; nearly all actives have a fitted effect of over 60% in size
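Cells (2,000/well) expressing the ELG1-luciferase fusion are dosed by pin tool and kept 16 hr at 37 °C, 5% CO2. Signal comes from ONE-Glo luciferase reagent after 30 min at room temperature.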
Rab9 prom act: activators of Rab9 promoter; Huh7 Rab9 promoter-luciferase reporter, luminescence, 24 h; Potency, µM (highest dose often 9.22 µM), for inactives: top-dose activation, negative = inhibition, actives largely listed as activators; 2.8% of 320,000 active; note: % of control where 0% means no effect; nearly all actives have a fitted effect of over 60% in size
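Huh7 cells stably carrying Rab9 promoter–luciferase reporter, plated 1500 cells/well, compound added after 2 h and incubated 24 h at 37 °C; luciferase luminescence then read after 10 min with detection reagent.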
Luc counter: blocks Kinase-Glo luciferase, a counter-screen artifact; 0.28% of 200,000 active; Potency, µM (doses to about 38.3 µM), for the others: at the highest dose activity change, negative = inhibition, most hits filed as inhibitors; Q27757; Kinase-Glo luciferase, ATP luminescence, 8 min; note: % is set by controls: 0 for no effect and ±100 for the full control effect; nearly all actives have a fitted effect of over 60% in size
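Compounds were added to a substrate mix at pH 7.2 (50 mM imidazole, 10 uM ATP, within the enzyme's linear range), followed by Kinase-Glo detection reagent; luminescence was measured after 8 minutes at ambient temperature.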
SMN2 splice enh: increases expression of the SMN2 splice variant | HEK293 SMN2-luciferase splicing reporter, luminescence, 30-36 h | Potency, µM (titrated, usually from 46.1 µM), for inactives: at the top dose activity change, positive = activation, most hits filed as activators | 2.8% of 210,000 active | AID 1458; note: % of control where 0% means no effect; nearly all actives have a fitted effect of over 55% in size
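HEK293 cells carry an SMN2 […]–luciferase reporter in which exon 7 inclusion puts luciferase in frame. Cells were plated 10-12 h before compound addition, then incubated 30-36 h at 37C. ONE-Glo luminescence was read; sodium butyrate at 4.5 mM final served as control.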
FLuc counter: inhibits or activates purified firefly luciferase, miR-21 counter-screen; Potency, µM (highest dose often 57.5 µM), for the others: top-dose activity change, negative = inhibition, most hits filed as inhibitors; 6.9% of 360,000 active; P08659; purified FLuc, Km substrates, luminescence inhibition;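 note: plate controls were vehicle for no effect and reference inhibitor for full effect; nearly all actives have a fitted effect of over 55% in size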
Target sequence (P08659 whole entry, looked up): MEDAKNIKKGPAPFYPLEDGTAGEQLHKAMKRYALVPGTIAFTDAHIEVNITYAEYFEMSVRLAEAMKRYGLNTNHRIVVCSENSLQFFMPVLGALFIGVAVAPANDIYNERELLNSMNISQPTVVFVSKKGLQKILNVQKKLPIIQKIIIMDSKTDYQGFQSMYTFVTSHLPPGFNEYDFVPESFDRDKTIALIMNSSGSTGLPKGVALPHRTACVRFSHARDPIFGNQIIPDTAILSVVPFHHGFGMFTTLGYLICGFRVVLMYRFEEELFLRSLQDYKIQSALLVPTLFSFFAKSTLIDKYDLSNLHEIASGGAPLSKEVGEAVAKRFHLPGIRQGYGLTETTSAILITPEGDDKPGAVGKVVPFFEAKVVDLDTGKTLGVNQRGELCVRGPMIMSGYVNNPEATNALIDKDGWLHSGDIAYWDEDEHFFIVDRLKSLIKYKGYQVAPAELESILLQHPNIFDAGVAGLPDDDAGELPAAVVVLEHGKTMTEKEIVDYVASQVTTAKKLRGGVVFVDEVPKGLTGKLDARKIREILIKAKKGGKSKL
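Purified P. pyralis luciferase (10nM final) with 10uM D-luciferin and 10uM ATP (Km levels) in 50mM Tris acetate pH 7.5, 10mM Mg acetate, 0.01% Tween-20, 0.05% BSA; qHTS 6-point titration, ~60 µM downward; luminescence read.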
Starred values were filed as active, the others as inactive; u = inconclusive; x = no result given; [ ] = dose if it differs, or a comment. Rows were chosen to be rich in hits. Some 7.5% of all compounds tested hit in one or more screens of this group. Calls come from the whole dose curve; as a rule, active = well fitted curve in the direction sought with a large enough effect; inconclusive = small, poorly fitted or top-dose-only effect, or another doubt; inactive = no such curve, though single readings can be large; an effect the other way counts as inactive or inconclusive. Potency is the fitted concentration of half-maximal effect.

SMILES	NPC1 prom act	ELG1 genotox	Rab9 prom act	Luc counter	SMN2 splice enh	FLuc counter
CC(C)CCn1c(=O)c2cccnc2n(CC(=O)Nc2ccc(F)cc2)c1=O	x	x	x	x	6%	5%
Cc1ccc(OCCSc2nc3ccc(NC(=O)c4ccc5c(c4)OCO5)cc3s2)cc1	x	x	x	x	x	-1%
O=C(NC1CCC(O)CC1)c1ccc(-c2ccc(Cl)cc2)o1 (stereo unspecified)	u	14%	u	x	x	11µM*
Cc1ccccc1-c1n[nH]c(=S)n1/N=C/c1c(C)nn(-c2ccccc2)c1C	-2%	-9%	0%	3%	14µM*	1%
CCc1ccc(S(=O)(=O)/N=C2\C=C(NS(=O)(=O)c3ccccc3)C(=O)c3ccccc32)cc1	22%	u	14%	x	x	15µM*
CCOc1ccc(C(=O)NCC(=O)OCc2c(F)cccc2Cl)cc1	0%	0%	-1%	1%	-1%	u
N#C/C(=C\c1ccc(F)c(Br)c1)C(=O)NC1CC1	3.2µM*	10µM*	4µM*	x	x	u
CC(=O)Nc1nc(SCC(=O)NCc2ccc(F)cc2)[nH]c(=O)c1NC(=O)c1cccs1	-2%	1%	4%	-1%	4%	u
NC(=O)c1oc2ccccc2c1NC(=O)C1COc2ccccc2O1 (stereo unspecified)	10%	9%	28%	1%	24%	1%
Cc1ccc2c(nc3s/c(=C/c4cccs4)c(=O)n32)c1C	29%	16µM*	3.5µM*	-7%	u	1.9µM*
COc1ccc(OC)c2sc(N3CCN(C(=O)C(C)(C)C)CC3)nc12	x	x	x	x	x	13µM*
Cc1cnc(NC(=O)COc2ccc3c(c2)CCC3)s1	0.56µM*	0.65µM*	u	x	x	1.2µM*
Cc1c(N=Cc2ccc(-c3ccc(Cl)cc3)o2)c(=O)n(-c2ccccc2)n1C	-4%	6%	4%	-7%	-34%	9.5µM*
O=C(NCCc1cccs1)c1ccc(Cl)c(Cl)c1	3.2µM*	u	2.2µM*	-1%	x	11µM*
O=C(Nc1ccccc1C(=O)O)c1cccc(NC(=O)c2ccco2)c1	4%	-1%	13%	x	x	15µM*
CCc1ccc(-c2nc(SCC(=O)NC3CCS(=O)(=O)C3)n[nH]2)cc1 (stereo unspecified)	20%	u	19%	x	x	5.4µM*
O=C(NC1=NCCS1)c1ccc(Cl)cc1	1.6µM*	10µM*	2µM*	x	x	11µM*
COc1cc(C(=O)Nc2ccc3c(c2)OCCO3)ccc1OC(F)F	3.2µM*	u	2.8µM*	-17%	14µM*	6µM*
CCC(=O)Nc1ccc(Br)cn1	-3%	-3%	-8%	-2%	x	2%
CC(=O)c1ccc(NC(=S)N2CCN(S(=O)(=O)c3ccc(F)cc3)CC2)cc1	0%	-2%	5%	x	x	4%
CS(=O)(=O)c1ccc(NC(=O)c2ccc3c(c2)S(=O)(=O)N=C2CCCCCN23)cc1	-3%	-1%	-8%	x	x	u
O=C(COc1ccc(Cc2ccccc2)cc1)c1ccc(F)cc1	27%	9%	24%	0%	3%	8.5µM*
O=C(Nc1cccc(/C=C/c2nc3ccccc3c(=O)[nH]2)c1)c1ccccc1Cl	u	0%	u	x	x	-12%
Nc1nc2c(c(=O)[nH]1)CN(CCCN1CCOCC1)CN2	x	x	x	-5%[7.66 µM]	4%[9.22 µM]	x
COc1ccccc1-c1nnc(NC(=O)c2ccc3c(c2)OCO3)s1	-7%	13%	-13%	-2%	u	1%
COc1ccc(C2=NN(C(=O)c3ccco3)C(c3ccco3)C2)cc1OC (stereo unspecified)	-1%	-5%	3%	x	x	15µM*
O=C(Nc1ccc2nc(-c3ccco3)[nH]c2c1)c1ccco1	u	16µM*	u	-16%	24%	7.6µM*
O=C(c1ccc(-c2cccc(Cl)c2)o1)N1CCN(c2ccc([N+](=O)[O-])cc2)CC1	1%	7%	0%	0%	-14%	2%
O=C(NCc1ccccn1)C(=O)Nc1ccccc1	u	u	u	-2%	18µM*	u
O=C(N/C=C/c1ccco1)OCc1ccccc1	u	u	3.5µM*	-3%	13µM*	11µM*
